Compound activity as filed in PubChem BioAssay.
In the library only some 2.3% were active in any assay of this set; here they are far more common.
Mcl1-Bid inh: Mcl-1/Bid interaction inhibition | hit rate 0.97% among 220,000 | inhibition, % at 21.7 µM | Q07820 | TR-FRET Mcl-1/Bid-Dy647 peptide binding, 1536-well | AID 1021;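 active = compounds that cut the binding signal by more than half at the single screening dose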;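 also: His-tagged Mcl-1 with europium anti-His antibody binding Bid BH3 peptide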
MCL1-BIM inh: disrupts human MCL1 binding to BIM-BH3 peptide; Q07820; GST-MCL1 / FITC-Bim-BH3 fluorescence polarization; inhibition, % at 10.9 µM; hit rate 0.68% among 320,000; AID 2057;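 active = inhibition above the mean inhibition of all tested compounds plus 3 SD, set per campaign, cut at about 40% in these data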;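 also: higher means more loss of mP so more displacement of Bim peptide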
Mcl-1 Bim block: human Bim-Mcl-1 interaction inhibition; hit rate 0.1% among 190,000; Bead-based flow cytometry, Bim peptide-Mcl-1 binding; Q07820; inhibition, % at 10 µM; in the data active = inhibition above about 40%
BCLXL inh: inhibitors of human Bcl-xL; hit rate 0.7% among 320,000; inhibition, % at 10.9 µM; GST-Bcl-xL / FITC-Bim BH3 peptide fluorescence polarization; Q07817; AID 2129;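 active = inhibition above the mean of all tested compounds plus 3 SD, cutoff set per campaign, cut at about 30% in these data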;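 also: inhibitors lower millipolarization by displacing the labeled peptide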
GLD-1 TGE inh: GLD-1-TGE RNA interaction inhibition (C. elegans). Q17339. purified GLD-1 + fluorescein TGE RNA, fluorescence polarization. inhibition, % at 5.96 µM. hit rate 0.44% among 320,000;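 active = percent inhibition above a per-plate cutoff, the plate mean of test compounds plus 3 SD, cut at about 30% in these data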
Target sequence (Q17339 whole entry, looked up): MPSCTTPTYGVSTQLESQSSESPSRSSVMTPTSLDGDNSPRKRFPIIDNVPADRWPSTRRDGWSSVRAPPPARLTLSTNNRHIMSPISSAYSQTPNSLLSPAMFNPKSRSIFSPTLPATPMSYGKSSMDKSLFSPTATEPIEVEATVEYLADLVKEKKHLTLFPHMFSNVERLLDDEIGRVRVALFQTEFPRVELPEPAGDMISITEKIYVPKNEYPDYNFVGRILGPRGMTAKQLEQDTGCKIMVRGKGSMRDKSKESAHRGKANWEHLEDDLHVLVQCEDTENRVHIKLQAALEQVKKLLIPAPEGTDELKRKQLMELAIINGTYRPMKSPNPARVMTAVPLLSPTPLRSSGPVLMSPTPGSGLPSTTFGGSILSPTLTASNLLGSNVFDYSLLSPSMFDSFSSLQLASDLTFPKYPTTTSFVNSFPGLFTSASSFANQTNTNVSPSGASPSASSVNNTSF
Mcl1 Noxa PPI: disrupts binding of human Mcl-1 to Noxa peptide | hit rate 1.5% among 220,000 | inhibition, % at 21.7 µM | Q07820 | TR-FRET Mcl-1/Noxa peptide binding, 2 h;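 active = compounds that cut the protein-peptide binding signal by more than 50% relative to plate controls in a single-dose test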;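 also: His-tagged Mcl-1 with rhodamine Noxa BH3 peptide and terbium anti-His antibody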
BCLXL inh confirm: counter-screen for MCL1 inhibitors: confirmation of human Bcl-xL inhibitors; hit rate 54% among 1,700; inhibition, % at 10.9 µM; AID 2166; shares compounds with MCL1-BIM inh; GST-Bcl-xL / FITC-Bim BH3 peptide FP binding;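 active = inhibition above a cutoff equal to the mean inhibition of all tested compounds plus 3 SD, cut at about 30% in these data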
MCL1 BIM confirm: MCL1-BIM-BH3 interaction inhibition, confirmation; shares compounds with MCL1-BIM inh; GST-MCL1 / FITC-Bim-BH3 fluorescence polarization; inhibition, % at 10.9 µM; hit rate 61% among 1,700;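 active = inhibition above the average of all tested compounds plus 3 SD, cut at about 40% in these data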
Large screens that a line does not name were inactive (follow-up assays come after a bar, where shown).

COc1ccccc1N(C)S(=O)(=O)c1ccc(C(=O)OC(C)C(=O)NCc2ccc3c(c2)OCO3)cc1 (centres undefined)	none
Cc1cc(C(=O)N2CCN(c3cc(Cl)ccc3C)CC2)on1	none (no result: Mcl1-Bid inh, Mcl-1 Bim block, Mcl1 Noxa PPI)
CCCCCc1nnc(NC(=O)NS(=O)(=O)c2ccc(C)cc2)s1	none (no result: Mcl1-Bid inh, Mcl-1 Bim block, Mcl1 Noxa PPI)
O=C(O)Cn1nc2ccccc2n1	none
CCOC(=O)/C=C(\C)Sc1cc(=O)oc2ccccc12	none
O=C(COc1cccc2ccccc12)N/N=C/c1ccccc1OCc1ccc(C(=O)O)cc1	MCL1-BIM inh 49 | BCLXL inh confirm inactive | MCL1 BIM confirm inactive
COc1ccccc1OCC(=O)N/N=C/C=C/c1ccc([N+](=O)[O-])o1	MCL1-BIM inh 41 | BCLXL inh confirm inactive | MCL1 BIM confirm inactive
COc1ccc(C(=O)N2CCn3c(C)ccc3C2C)cc1 (centres undefined)	MCL1-BIM inh 49, BCLXL inh 47 | BCLXL inh confirm inactive | MCL1 BIM confirm inactive
COc1cc2c(cc1OC)CN(c1ccc(-c3ccccc3OC)nn1)CC2	MCL1-BIM inh 65, BCLXL inh 54 | BCLXL inh confirm inactive | MCL1 BIM confirm inactive
Cn1c2ccccc2c2cc(/C=N/NC(=O)c3cc(O)ccc3O)ccc21	MCL1-BIM inh 57, BCLXL inh 32 (no result: Mcl1-Bid inh, Mcl-1 Bim block, Mcl1 Noxa PPI) | BCLXL inh confirm 62 | MCL1 BIM confirm 93
O=C(C[n+]1cc(Br)cc2ccccc21)c1ccc(Cl)cc1	MCL1-BIM inh 86, BCLXL inh 84 (no result: Mcl1-Bid inh, Mcl-1 Bim block, Mcl1 Noxa PPI) | BCLXL inh confirm inactive | MCL1 BIM confirm inactive
Cc1ccc(/C=N/Nc2cccc3cccnc23)c(O)c1	none
Cc1ccc(OCC(=O)N/N=C/C=C/c2ccco2)cc1	MCL1-BIM inh 40 | BCLXL inh confirm 55 | MCL1 BIM confirm 71
CCOC(=O)C1Cc2cc3c(cc2C1=O)CC(C(=O)OCC)C3=O (centres undefined)	none (no result: MCL1-BIM inh, BCLXL inh, GLD-1 TGE inh)
O=C1NC(=O)/C(=C\c2ccc(O)cc2O)S1	MCL1-BIM inh 50, BCLXL inh 31, Mcl1 Noxa PPI 95 | BCLXL inh confirm 94 | MCL1 BIM confirm 133
COc1cccc(-n2c(C)c3c(OC)cccc(=O)c3c2C)c1	MCL1-BIM inh 41 | BCLXL inh confirm inactive | MCL1 BIM confirm inactive
Nc1ccccc1N1CCN(C(=O)c2ccccc2)CC1	MCL1-BIM inh 108 | BCLXL inh confirm inactive | MCL1 BIM confirm inactive
Cc1ccc(/C=C/C(=O)NCc2ccccn2)o1	MCL1-BIM inh 41, Mcl1 Noxa PPI 74 | BCLXL inh confirm inactive | MCL1 BIM confirm 51
O=C(O)CC(C(=O)O)N1C(=O)/C(=C/C=C/c2ccco2)SC1=S (centres undefined)	MCL1-BIM inh 75, BCLXL inh 41, Mcl1 Noxa PPI 85 (no result: Mcl-1 Bim block) | BCLXL inh confirm inactive | MCL1 BIM confirm inactive
CCOC(=O)c1[nH]c2ccc(Cl)cc2c1NC(=O)/C=C/c1ccc2c(c1)OCO2	none
CC1CCCN(Cc2c(O)ccc3c2O/C(=C\c2ccco2)C3=O)C1 (centres undefined)	MCL1-BIM inh 152, BCLXL inh 123, GLD-1 TGE inh 95, Mcl1 Noxa PPI 58 | BCLXL inh confirm 119 | MCL1 BIM confirm 133
CCc1nnc(NC(=O)C2(C)COC(c3ccccc3)OC2)s1 (centres undefined)	none
O=C(NCc1ccccc1F)C1CCCN1C(=O)Nc1ccc(F)cc1 (centres undefined)	none (no result: Mcl1-Bid inh, Mcl-1 Bim block, Mcl1 Noxa PPI)
O=C(Cn1c(=O)n(Cc2ccco2)c(=O)c2c3c(sc21)CCCCC3)c1ccccc1	MCL1-BIM inh 43 | BCLXL inh confirm inactive | MCL1 BIM confirm inactive
COc1ccccc1N(C)S(=O)(=O)c1ccc(C)c(C(=O)NCc2ccccn2)c1	none (no result: Mcl1-Bid inh, Mcl-1 Bim block, Mcl1 Noxa PPI)
COc1ccc(C2CC(c3ccccc3)=NN2C(=O)COC(=O)C2(C)CC2(Cl)Cl)cc1 (centres undefined)	none
CN1/C(=C\C=N\NC(=O)c2cccnc2)C(C)(C)c2ccccc21	none
CN(C)Cc1c(O)ccc2c1O/C(=C\C=C\c1ccccc1)C2=O	MCL1-BIM inh 76, BCLXL inh 78 (no result: Mcl-1 Bim block) | BCLXL inh confirm 85 | MCL1 BIM confirm 91
CSc1ccc(C(=O)NC2CCSc3ccccc32)cc1 (centres undefined)	none (no result: Mcl1-Bid inh, Mcl-1 Bim block, Mcl1 Noxa PPI)
Brc1ccc(-c2cn3nc4c(nc3n2)CCCC4)cc1	MCL1-BIM inh 79, BCLXL inh 75, GLD-1 TGE inh 42 | BCLXL inh confirm 45 | MCL1 BIM confirm 44
COc1ccc(S(=O)(=O)Nc2ccc3c(c2)C(=O)N([C@H](C)CO)C[C@H](C)[C@@H](CN(C)C(=O)NC(C)C)O3)cc1	none (no result: Mcl1-Bid inh, MCL1-BIM inh, Mcl-1 Bim block, BCLXL inh, Mcl1 Noxa PPI)
CCN(C(=O)CN1C(=O)CN(C)C1=O)c1cccc2ccccc12	none (no result: Mcl1-Bid inh, MCL1-BIM inh, Mcl-1 Bim block, BCLXL inh, Mcl1 Noxa PPI)
